Structures are written as SMILES. About 83,000 compounds went through this panel and 20% of them were active in at least one assay; those are over-represented in the sample as a whole.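 Activity criterion: percent growth below 10, measured after cells in 96-well plates were exposed to a single compound concentration for 48 hours.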 The source made the active and inactive calls.

In this assay the test system is HL-60(TB) leukemia. Description: NCI-60 one-dose screen, 48 h (100 = growth as untreated, 0 = no growth, -100 = all killed). Particulars: 10 µM unless noted.
As for `N#CC1=C(N)Oc2c(sc3c(Br)cccc23)C1c1ccc([N+](=O)[O-])cc1` (stereo unspecified), the growth was -13.7% (active).

As to `N=C(N)SCc1c2ccccc2c(CSC(=N)N)c2ccccc12`, the growth is 20.8% (inactive).

For the compound `CSc1ccc2c3c(n(C[C@H](O)CO)c(=O)c2c1)-c1ccccc1C3=O`, the growth is -12.2% (active).

Regarding `COc1ccc(-c2cc(-c3ccc(N(C)C)cc3)nc(NC(=O)c3ccncc3)n2)cc1`, the growth was 113% (inactive).

With `Nc1cc(-c2ccccc2)ccc1O`, the growth was 49.7% (inactive).

On to `Nc1ncc(C#Cc2cncc(NC(=O)c3cccc(C(F)(F)F)c3)c2)c2cccnc12`, for which the growth is 33.2% (inactive).

In the case of `CCNC(=S)N(Cc1ccccc1)Cc1ccccc1`, the growth is 96.2% (inactive).

On to `CCN(CCNc1ccc(C)c2sc3cc(Cl)ccc3c(=O)c12)CC(C)O` (stereo unspecified), for which the growth is 9.78% (active).

As for `O=C(/C=C/c1ccccc1)C(Br)C(Br)c1ccccc1` (stereo unspecified), the growth is -41.8% (active).

As for `COC(=O)c1cc2c(n1Cc1ccccc1)-c1oncc1CCC2`, the growth was 28.9% (inactive).

Regarding `CN1CCN(CC(=O)Nc2ccc3ncnc(Nc4ccc(Oc5cccc(C(F)(F)F)c5)c(Cl)c4)c3c2)CC1`, the growth was -35.7% (active).

As for `CCOC(=O)c1noc2c1CCc1c-2cn(Cc2ccc(OC)cc2)c1-c1cc(OC)c(OC)c(OC)c1`, the growth was -25.5% (active).

For `CC1(O)CCC(Nc2cc(-c3ccc(C(F)(F)F)cc3)c(C#N)c3nc4ccccc4n23)CC1` (stereo unspecified), the growth was 63% (inactive).

As to `CNCc1cccc2c1OCCOCCN(C)C(=O)CN(C)S(=O)(=O)c1ccc(cc1)-c1cnc(N)c(n1)C(=O)N2`, the growth was -32.9% (active).

For `CC(=O)OC[C@H]1OC(Sc2sc(C(=O)c3ccc(Br)cc3)c(N)c2-c2nc3ccccc3s2)[C@H](OC(C)=O)[C@@H](OC(C)=O)[C@@H]1OC(C)=O` (stereo partly specified), the growth is 113% (inactive).

Consider `C#Cc1cccc(NC(=O)c2ccccc2NC(=O)C=C)c1`, for which the growth is 97.7% [8.25 µM] (inactive).

With `COc1cc(/C=C/C(=O)c2ccc(NC(=O)CSc3nnc(-c4cc(-c5ccccc5)nc5ccccc45)n3-c3ccccc3)cc2)cc(OC)c1OC`, the growth was 84.9% (inactive).

Take `C=C(C)c1ccc(/C=N/NC(N)=S)cc1`: the growth was 147% (inactive).

For `O=C(Nc1ncc(Cc2ccc(Cl)cc2)s1)C1=NCCCCN1`, the growth is 97% (inactive).

With `COc1ccc(C(O)(CCC(C)C)C(CN2CCOCC2)c2ccc(Cl)cc2)cc1` (stereo unspecified), the growth is 20.9% (inactive).

Regarding `Cc1c(CN2CCN(C(=O)[C@H](C)O)CC2)sc2c(N3CCOCC3)nc(-c3cnc(N)nc3)nc12`, the growth was -7.28% (active).

On to `CN1CCN(c2ccc3nc(-c4[nH]ncc4Nc4ncnc5c4OCCCN5)[nH]c3c2)CC1`, for which the growth was -28.7% (active).

On to `O=C(Nc1nc2ccc(C(F)(F)F)cc2s1)c1cc(Cl)ccc1O`, for which the growth is -54.4% (active).

Regarding `C=C1C(=O)O[C@H]2[C@H]1CC/C(COC(=O)/C=C/c1cccnc1)=C\CC[C@@]1(C)O[C@@H]21`, the growth was -28% (active).

As to `CCCCC/C=C\C/C=C/CCCCCCCCNC(=O)Nc1ccc([N+](=O)[O-])cc1`, the growth was 4.75% (active).

For `OC(c1cc(-c2ccc(C(F)(F)F)cc2)nc(-c2ccc(C(F)(F)F)cc2)c1)C1CCCCN1` (stereo unspecified), the growth was -61.8% (active).

Consider `COc1cc(-c2nn(-c3cccc(NC(=O)CCN4CCN(Cc5ccccc5)CC4)c3)cc2-c2ccncc2)ccc1Cl`, for which the growth is -5.82% (active).

`N#Cc1ccc(/C=C/c2cn(-c3ccccc3)nc2-c2cccc([N+](=O)[O-])c2)cc1`: the growth was 82.4% (inactive).

On to `CCOC(=O)c1ccc[nH]1`, for which the growth is 79.7% (inactive).

With `CCN1C(=O)N(CC)C2C1NN=c1s/c(=C\c3ccc([N+](=O)[O-])cc3)c(=O)n12` (stereo unspecified), the growth was -37.9% (active).

For the compound `COc1cc([C@@H]2c3cc4c(cc3[C@H](OC3OC5COC(c6ccccc6)OC5C(O)C3O)[C@H]3COC(=O)[C@H]23)OCO4)cc(OC)c1OC` (stereo partly specified), the growth was -33.6% (active).

In the case of `Cc1ccc(-c2c(Br)c(OC(=O)CO[C@@H]3C[C@H](C)CC[C@H]3C(C)C)c(-c3ccc(C)cc3C)c(Br)c2OC(=O)CO[C@H]2C[C@@H](C)CC[C@@H]2C(C)C)c(C)c1`, the growth was 101% (inactive).

Turning to `Cc1cc(C)n(Nc2nc3ccccc3[nH]c2=O)c(=O)c1C#N`, the growth was 102% (inactive).

Consider `CNCCNc1nc2ccccc2c2c(=O)c3cc(OC)ccc3sc12`, for which the growth was -52.9% (active).

For `O=c1cc(-c2ccccc2)[nH]c(=S)[nH]1`, the growth is 104% (inactive).

Regarding `Cc1ccc(NCCN(C)CC(C)O)c2c(=O)c3ccccc3sc12` (stereo unspecified), the growth is 31.3% (inactive).
